The values that follow come from PubChem BioAssay AID504910 (Southern Research Specialized Biocontainment Screening …, 2011).

Results with a measured potency or affinity are listed apart. Calls of active or inactive are those of the source. No rule for the calls is given here.

The nature of the assay: HepG2 cell cytotoxicity, cytotoxicity control, set 4 (AID 504910). The conditions noted are these: series mostly up to 50 µM; viability: at the top concentration.
As a reminder, the viability is a read-out of living cells in per cent, often relative to untreated cells. As to `O=C(CSc1ncccn1)NC1CCCCC1`, the “viability” value is 100% (inactive).

Take `CC1CCN(C(=O)CSc2nc3ccccc3c(=O)[nH]2)CC1`: the “viability” value is 89.3% (inactive).

Take `NC(=O)c1cnccn1`: the “viability” value is 97.8% (inactive).

For `CCOC1OC(=O)C(Cl)=C1Nc1ccccc1C` (stereo unspecified), the “viability” value was 96.8% (inactive).

Take `Cc1nc(SCC(=O)N(C)c2ccccc2)[nH]c(=O)c1C`: the “viability” value is 94% (inactive).

Take `O=C(CSc1nc2ccccc2c(=O)[nH]1)NC1CCCC1`: the “viability” value is 98% (inactive).

In the case of `Cc1ccc(NC(=O)COC(=O)CCc2c[nH]c3ccccc23)cc1[N+](=O)[O-]`, the “viability” value was 94.4% (inactive).

For the compound `CCOC(=O)CSc1nc(C)c(C)c(=O)[nH]1`, the “viability” value is 100% (inactive).

Turning to `Cc1cc(Br)ccc1NC(=O)c1cnc(N2CCN(c3ccccn3)CC2)c2ccccc12`, the “viability” value was 81.3% (inactive).

For the compound `O=C(CSc1ccccn1)NC1CCCCC1`, the “viability” value was 94.3% (inactive).

For the compound `CC(C)CCNC(=O)CSc1nc2c(c(=O)[nH]1)CCC2`, the “viability” value is 98.9% (inactive).

As to `O=C(CSc1nc2ccccc2c(=O)[nH]1)N1CCOCC1`, the “viability” value was 89.2% (inactive).

For the compound `COc1cccc(NC(=O)CSc2nc3c(c(=O)[nH]2)CCC3)c1`, the “viability” value was 91.2% (inactive).

Take `CN[C@@H]1[C@H](O[C@H]2[C@H](O[C@H]3[C@H](O)[C@@H](O)[C@H](N=C(N)N)[C@@H](O)[C@@H]3N=C(N)N)O[C@@H](C)[C@]2(O)C=O)O[C@@H](CO)[C@H](O)[C@H]1O`: the “viability” value was 97% (inactive).

Regarding `O=C(CSc1nc2ccccc2c(=O)[nH]1)NCc1ccc(Cl)cc1`, the “viability” value is 94.9% (inactive).

For `CCSc1nc(C)c(C)c(=O)[nH]1`, the “viability” value was 96.9% (inactive).

Regarding `COC(=O)C(C)Oc1ccc(Cc2ncc(C(F)(F)F)cc2Cl)cc1` (stereo unspecified), the “viability” value is 89.4% (inactive).

For the compound `Cc1ccc(NC(=O)CSc2nc3ccccc3c(=O)[nH]2)cc1Cl`, the “viability” value was 91.9% (inactive).

Take `CCSc1nc2ccccc2c(=O)[nH]1`: the “viability” value is 96.7% (inactive).

On to `Cc1[nH]c(=S)[nH]c(=O)c1C`, for which the “viability” value is 92.7% (inactive).

With `CN(C(=O)CSc1nc2ccccc2c(=O)[nH]1)C1CCCCC1`, the “viability” value was 96.2% (inactive).

On to `COC(=O)C(Nc1nc(SCC(=O)NC2CCCCC2)nc2ccccc12)c1ccccc1` (stereo unspecified), for which the “viability” value is 86.1% (inactive).

With `CN1CCC(NC(=O)CSc2nc3ccccc3c(=O)[nH]2)CC1`, the “viability” value is 86.5% (inactive).

With `CC[C@@H](CO)NCCN[C@@H](CC)CO`, the “viability” value was 99% (inactive).

`CC(Sc1nc2ccccc2c(=O)[nH]1)C(=O)NC1CCCCC1` (stereo unspecified): the “viability” value is 86.3% (inactive).

On to `CC(C)NC(=O)CSc1nc2ccccc2c(=O)[nH]1`, for which the “viability” value is 91% (inactive).

With `NC[C@H]1O[C@H](O[C@H]2[C@H](O)[C@@H](O[C@H]3O[C@H](CO)[C@@H](O)[C@H](N)[C@H]3O)[C@H](N)C[C@@H]2N)[C@H](O)[C@@H](O)[C@@H]1O`, the “viability” value was 93.3% (inactive).

`O=C(CSc1nccc(=O)[nH]1)NC1CCCCC1`: the “viability” value is 102% (inactive).

Regarding `COC(=O)c1ccc(CNc2c(N3CCCC3)c(=O)c2=O)cc1`, the “viability” value is 103% (inactive).

As to `CO[C@H]1/C=C/O[C@@]2(C)Oc3c(C)c(O)c4c(O)c(c(C=NN5CCN(C)CC5)c(O)c4c3C2=O)NC(=O)/C(C)=C\C=C\[C@H](C)[C@H](O)[C@@H](C)[C@@H](O)[C@@H](C)[C@H](OC(C)=O)[C@@H]1C`, the “viability” value was 87% (inactive).

Regarding `Cc1nc(SCC(N)=O)[nH]c(=O)c1C`, the “viability” value is 97.4% (inactive).
